Source: PubChem
This is a sample that favours compounds with a hit; in the whole collection about 2.7% have one here.
CF NFkB block – inhibitors of PAF-induced NF-kB signaling, primary screen, cell-based, GFP fluorescence, uHTS. 0.86% of 360,000 active. KKLEB NF-kB-GFP reporter, GFP fluorescence overnight. AID 588850, 2011. inhibition, % at 5 µM;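 active means at least 50% inhibition at 5 µM, scaled per plate between neutral and stimulator controls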;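 further: PAF is a Pseudomonas aeruginosa culture filtrate used as stimulus; plate controls were PAF-stimulated DMSO wells for no effect and unstimulated DMSO wells for full effect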
Peg3 prom inh – Peg3 promoter-driven luciferase inhibitors, primary screen, cell-based, HeLa, luciferase luminescence; HeLa PEG-Prom luciferase reporter, overnight; inhibition, % at 20 µM; 1.7% of 360,000 active; AID 588405, 2011;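 active means inhibition of at least 50% at 20 µM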
TRPM1 prom inh – inhibitors of MITF-dependent TRPM1 promoter reporter, primary screen, cell-based, SK-MEL-5, single point, luciferase; 0.83% of 330,000 active; inhibition, % at 12.5 µM; SK-MEL-5 TRPM1 promoter luciferase, 24 h;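 active means mean inhibition across replicates of 60% or more, whatever share of single replicates reaches that level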
Shn3 3UTR inh – reduction of Shn3 3'UTR firefly luciferase signal, primary screen, Schnurri-3 inhibitor project, cell-based, Clone20 osteoblasts, set 2. inhibition, % at 12.5 µM. Clone20 osteoblast Shn3 3'UTR firefly luciferase, 24 h. AID 588674, 2011. 0.52% of 360,000 active;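 active means mean inhibition of at least 75% with every replicate also reaching 75%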;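 further: 0% = median of neutral control wells and 100% = pilot-screen positive control compound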
KKLEB tox – cytotoxicity in KKLEB CF airway cells, primary screen, cytotoxicity control for CF NF-kB inhibitor project, cell-based, uHTS, fluorescence assay plates; 0.36% of 360,000 active; activity change (cytotoxicity), % at 5 µM; AID 602141, 2011; KKLEB CF airway cells viability, ATPlite luminescence, overnight; hits give low values; cells stimulated with P. aeruginosa culture filtrate;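 active means corrected activity change at or below -50% at 5 µM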
HIF-2a inh – HIF-2a reporter inhibitors, primary screen, luminescence, 786-0 RCC cells; 0.72% of 360,000 active; AID 624352, 2012; inhibition, % at 18.8 µM; 786-0 RCC cells HIF-2a reporter, luciferase luminescence, overnight;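 active means inhibition of the luminescence signal of 40% or more relative to plate controls, in a single-dose primary screen at 18.75 µM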
* hit, by the source's call; / = no result shown.

SMILES | CF NFkB block | Peg3 prom inh | TRPM1 prom inh | Shn3 3UTR inh | KKLEB tox | HIF-2a inh
COc1cc(-c2nnc3n2CCCCC3)cc(OC)c1OC | 2 | -1 | 4 | -4 | 2 | 14
CC(C)CC(=O)/C=C/n1c(=S)oc2ccccc21 | 92* | 107* | 76* | 97* | -77* | 91*
Cc1nn(C)c(=O)n1N(C)c1ncc(C(F)(F)F)cc1Cl | -4 | 67* | -4 | -32 | -25 | 14
Cc1ccc(S(=O)(=O)Nc2ccc(O)c3ncccc23)cc1 | 12 | 17 | 51 | 92* | -5 | 20
CCCCn1c(=N)n(CC(O)COc2ccc(C)cc2)c2ccccc21 (configuration not stated) | -8 | 72* | 43 | 78 | -6 | 0
O=C(Nc1nnc(SCc2ccc(F)cc2)s1)c1ccccn1 | -27 | 65* | 1 | 77 | 5 | -92
Cc1nc2ccc(NC(=O)c3cccc(S(=O)(=O)N(C)c4ccccc4)c3)cc2s1 | -8 | 39 | 20 | 90* | 14 | 22
CC1Cn2c(nc3sc4c(c3c2=O)CC(C)(C)OC4)N1CCO (configuration not stated) | 6 | 14 | 12 | -16 | -2 | 10
COC(=O)c1ccc(CNC(=O)[C@@H]2CCCN2S(=O)(=O)c2ccccc2F)cc1 | 10 | 17 | 12 | -2 | 5 | 7
Oc1ccc(N=Nc2ccc3c(c2)OCCO3)c2ncccc12 | -22 | -34 | 73* | 95* | -3 | 4
COc1cc(C(C[N+](=O)[O-])c2c(N)n(C)c(=O)n(C)c2=O)ccc1O (configuration not stated) | 42 | 23 | 6 | -2 | -3 | 23
COCCn1c(SCC(=O)NC2CCCC(C)C2C)nc2ccccc2c1=O (configuration not stated) | -4 | 13 | -2 | 12 | -1 | 20
CC1(C)Cc2c(sc(NC(=O)COc3ccc(Cl)cc3)c2C(N)=O)C(C)(C)N1 | -3 | 42 | 1 | 11 | -29 | 7
CC12CNCC(C)(CN(C(c3ccccc3)c3ccccc3)C1)C2 | 5 | 81* | 2 | -55 | -6 | -1
CC(CCc1ccccc1)NC(=O)c1ccc(F)cc1 (configuration not stated) | 7 | -9 | -9 | 0 | -2 | -10
N=c1c2c(n(Cc3ccccc3)c3c1CCC3)CCC2 | 8 | 16 | 50 | 69 | 1 | 12
O=C1NC(=O)/C(=C/c2cccc([N+](=O)[O-])c2)N1 | -16 | 23 | 6 | -12 | 5 | 5
CN(C)CC(CCC(CN(C)C)C(=O)c1ccccc1)C(=O)c1ccccc1 (configuration not stated) | 90* | 109* | 97* | 98* | -61* | 94*
CC(C)(C)NC(=O)COC(=O)c1c2c(nc3ccccc13)CCC2 | 14 | 40 | 9 | 15 | -1 | 14
O=C(CC1C(=O)NCCN1Cc1cccc(F)c1)NC1CCCCC1 (configuration not stated) | 3 | 4 | -5 | 76 | -4 | 5
CC1(c2cccc3ccccc23)OC(=O)c2ccccc21 (configuration not stated) | -19 | 15 | 5 | 6 | 1 | -18
O=C(Nc1cccc(S(=O)(=O)Nc2ccc(Cl)cc2)c1)c1ccc(Cl)nc1 | -2 | 19 | 35 | 91* | 10 | 21
Cc1cc(C(=O)N/N=C/c2ccc(Cl)c([N+](=O)[O-])c2)c(C)n1-c1ccc(F)cc1 | 1 | 105* | 63* | 11 | 1 | 61*
FC(F)(F)c1nnc(-c2ccccc2)nc1N1CCCC1 | 10 | 7 | -2 | -4 | -14 | 8
CCN1CCN(C(=O)c2cc(-c3ccco3)nc3ccccc23)CC1 | -39 | 5 | -5 | 9 | 9 | -8
SMILES | CF NFkB block | Peg3 prom inh | TRPM1 prom inh | Shn3 3UTR inh | KKLEB tox | HIF-2a inh
CCOc1ccc2nc(N(CCCN(C)C)C(=O)c3ccc(S(=O)(=O)N4CCCC4)cc3)sc2c1 | 5 | -27 | -9 | -14 | 7 | 9
CCCCCCCCCCCC1N=C(N)NC(CCCO)=C1C(=O)OC (configuration not stated) | 7 | 96* | -8 | 25 | -4 | 38
O=S(=O)(Nc1cccc2ccccc12)c1cccs1 | -23 | 0 | 12 | 1 | -16 | -13
Cc1ccc2c(c1)c1c(n2CCc2ccc(C)nc2)CCN(C)C1 | 5 | -6 | -9 | -1 | -1 | 18
CNc1ccc(Br)cc1C(O)c1ccccc1 (configuration not stated) | 4 | 15 | -1 | -13 | 0 | 21
CCCCSc1nc(C)cc(SCC(=O)N/N=C/c2cccc(OC)c2O)n1 | 10 | 53* | 50 | 83 | 0 | 19
Cc1[nH]c2ccccc2c1C(=O)CSc1nc2ncc(Cl)cc2[nH]1 | -1 | 115* | 13 | 36 | 4 | 21
O=C(N/N=C/c1c(O)ccc2ccccc12)c1cccc(C(F)(F)F)c1 | 50 | 68* | 71* | 69 | -52* | -21
CNc1ncnc2c1ncn2[C@H]1CN(Cc2ccccc2)C[C@@H](CO)O1 | -6 | 8 | / | -14 | -1 | 10
c1ccc(C2[C@H]3CN(Cc4cccnc4)[C@H](c4ccccc4)C34CC2(c2cccnc2)C4)cc1 (some centres not stated) | 22 | 14 | 6 | -20 | 1 | 15
O=C(NCc1nc(-c2ccc(C(F)(F)F)cc2)no1)Nc1ccc(OC(F)(F)F)cc1 | 33 | 74* | -8 | 3 | -29 | 3
COc1cc(C(=O)NC(C)c2cc(C)ccc2C)ccc1OCC(=O)N1CCOCC1 (configuration not stated) | -1 | 7 | -5 | 8 | 15 | 10
CCCc1ccc(C(=O)NNc2cc(Cl)ccc2Cl)cc1 | 6 | -18 | 1 | 90* | 1 | -23
CC(C)N=c1scc(-c2ccco2)n1/N=C/c1ccc(O)c(O)c1 | 2 | -220 | -23 | 94* | -14 | -172
O=C(N/N=C/c1cccc2cccnc12)c1ccccc1O | -12 | 41 | 69* | 92* | 0 | 7
CCN(c1ccccc1)S(=O)(=O)c1ccc(Cl)c(NC(=O)CN(C)Cc2cccc(F)c2)c1 | 11 | 21 | 13 | 91* | -3 | 17
